Assay results published in the OligoGym collection.

Each sequence was assayed against C1orf64 (assay: pooled miR-30 sensor sort-seq; sequence = guide strand). Conditions: shRNA.
Further: reference of the scale not given here.

Sequence | sensor-assay potency score (higher = more potent)
TAGCCTCGGGAACCTCCTGGGG | -1.66
TGTAAGTCTTCATTGGTGGGGT | 0.329
TTTCAGTGAGTCCTTGACTGTT | -0.901
ATGTAAGTCTTCATTGGTGGGG | -0.782
TTGAAGACCTCACAGGCGCAGC | -1.07
TAAGTCTTCATTGGTGGGGTGA | -0.373
TTCAGTGAGTCCTTGACTGTTC | 0.426
TTAGCCTCGGGAACCTCCTGGG | -0.502
TTCCCCACAGAACACGATGTAA | -1.15
ATTGGTGGGGTGACAAGCCCTC | -0.204
TCAATAACAAAAGTCAGGTGAG | -0.224
AAGTTGAAGACCTCACAGGCGC | -0.73

These sequences were tested against C1orf84 in the same assay as above. Conditions: shRNA.

Sequence | sensor-assay potency score (higher = more potent)
TCCAACTCAATGACAAACCGAT | -0.656
TTCATCAAACAAGATCTCCCCT | 0.55
TTACATAGATCTCAGGCTGGAA | -0.261
TTTCATTAACAGGAACACCTGC | 0.405
TTCATTAACAGGAACACCTGCC | 0.858
TCATCAAACAAGATCTCCCCTG | -0.444
TTCCTGTTCAGACAGCATCTCC | -0.954
ATTAACAGGAACACCTGCCCAG | 0.146
TTAACAGGAACACCTGCCCAGC | -1.3
TTGGTGCAGATGACTGAGGAAC | -1.39
TAGTTACATAGATCTCAGGCTG | -0.122

The sequences below were run against C20orf112 in the same assay as above. Conditions: shRNA.

Sequence | sensor-assay potency score (higher = more potent)
TAGATCTCTAGACGCATCCGCT | 0.0864
ATTGTCCTCATGGTCATCGTGG | -0.617
TTGTCTCGCTCTCACAGGCAGC | -1.65
ATCGTCGTCATCATCTGCCGTC | -0.187
TTTCATGCTGAGGTCCGTGGGC | -0.763
TTCATCTGCAGAGCGCAGCAGG | -0.526
TCGTCATCATCTGCCGTCGGGG | -1.61
TTCATCTTGTCATTGTCCTCAT | 0.226
TTGACTGTGGAGGTTCTGCGGG | -0.683
TTCTTGTCTCGCTCTCACAGGC | -0.87
TTGATGGAATCGTAGCTCCCAG | -1.02
TTTCTTGTCTCGCTCTCACAGG | -0.96

These sequences were tested against C20orf54 in the same assay as above. Conditions: shRNA.

Sequence | sensor-assay potency score (higher = more potent)
TGAAGAGGTGCAGTCCACCAGG | -0.698
TATCGTTATCTGCTTGTCTTGT | 0.0273
TTGCAGAAGTCCGCGGACGAGA | -1.3
TTTCTCCTCTAGATACCCCTGG | 0.0398
